{"source": "the supplement of paper PMC10933113", "note": "± gives the uncertainty stated by the source."}
{"system": "THP-1", "assay": "CD86 surface expression induction over DMSO control (% over DMSO); higher = stronger dendritic cell activation", "conditions": "exposure time: 24 h", "procedure": "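hCLAT-like CD54 and CD86 surface expression on THP1 cells after 24 h exposure at a single concentration (highest non-cytotoxic concentration, or 100-200 µM if not cytotoxic). Flow cytometry (iQue) was run on 5,000 live cells.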"}
{"smiles": "O=C(Oc1ccccc1)c1ccccc1O", "note": "[Phenyl salicylate] (200 µM)", "CD86 surface expression induction": "-3.35 ± 5.3"}
{"smiles": "O=[N+]([O-])c1cc(N(CCO)CCO)ccc1NCCO", "note": "(200 µM)", "CD86 surface expression induction": "-7.47 ± 11"}
{"smiles": "Clc1ccc(C(Cn2ccnc2)OCc2ccc(Sc3ccccc3)cc2)c(Cl)c1", "note": "(stereo not given) [Fenticonazole nitrate] (100 µM)", "CD86 surface expression induction": "102 ± 96"}
{"smiles": "COc1cccc2c1C(=O)c1c(O)c3c(c(O)c1C2=O)C[C@@](O)(C(=O)CO)C[C@@H]3O[C@H]1C[C@H](N)[C@H](O)[C@H](C)O1", "note": "[Doxorubicin*] (10 µM)", "CD86 surface expression induction": "218 ± 96"}
{"smiles": "CCCCCCCCN", "note": "[n-Octylamine] (100 µM)", "CD86 surface expression induction": "-6.07 ± 0.55"}
{"smiles": "COc1ccc(C(=O)c2ccc(C)cc2)c(O)c1", "note": "[Mexenone] (300 µM)", "CD86 surface expression induction": "18.8 ± 32"}
{"smiles": "C=CC(=O)OCCOC(=O)CCC(=O)O", "note": "[4-[2-(Acryloyloxy)ethoxy]-4-oxobutanoic acid] (200 µM)", "CD86 surface expression induction": "-12.9 ± 36"}
{"smiles": "O=C1c2ccccc2C(=O)C1c1ccc2ccccc2n1", "note": "[D & C Yellow II] (10 µM)", "CD86 surface expression induction": "-14.2 ± 7.4"}
{"smiles": "O=c1n(CC2CO2)c(=O)n(CC2CO2)c(=O)n1CC1CO1", "note": "(stereo not given) [Triglycidyl isocyanurate] (10 µM)", "CD86 surface expression induction": "0.85 ± 1.2"}
{"smiles": "c1ccc2[nH]c(-c3cscn3)nc2c1", "note": "[Thiabendazole] (100 µM)", "CD86 surface expression induction": "6.44 ± 20"}
{"smiles": "CCCCCCCCCCCCN(CCO)CCO", "note": "[Lauryldiethanolamine] (10 µM)", "CD86 surface expression induction": "-16.1 ± 0.72"}
{"smiles": "CC[C@@]1(O)C(=O)OCc2c1cc1n(c2=O)Cc2c-1nc1ccccc1c2/C=N/OC(C)(C)C", "note": "[Gimatecan] (10 µM)", "CD86 surface expression induction": "25.6 ± 10"}
{"smiles": "c1ccc(SCCSc2ccccc2)cc1", "note": "[1,2-Bis(phenylthio)ethane] (100 µM)", "CD86 surface expression induction": "-2.45 ± 2.3"}
{"smiles": "O=c1[nH]sc2cc(Cl)ccc12", "note": "[Ticlatone] (10 µM)", "CD86 surface expression induction": "-7.52 ± 22"}
{"smiles": "O=C(CCCCCCC(=O)Nc1ccccc1)NO", "note": "[Vorinostat (SAHA)] (100 µM)", "CD86 surface expression induction": "5.02 ± 4"}
{"smiles": "CC1=C(/C=C/C(C)=C\\C=C\\C(C)=C\\C(=O)O)C(C)(C)CCC1", "note": "[9-cis Retinoic acid] (100 µM)", "CD86 surface expression induction": "5.14 ± 16"}
{"smiles": "Cc1ccc(O)c2ncccc12", "note": "[Tiliquinol] (10 µM)", "CD86 surface expression induction": "43.2 ± 60"}
{"smiles": "COc1cc(C(C)(C)C)c(O)c(C(C)(C)C)c1", "note": "[2,6-Di-tert-butyl-4-methoxyphenol] (200 µM)", "CD86 surface expression induction": "18.9 ± 43"}
{"smiles": "Nc1ccccc1N", "note": "[1,2-Phenylenediamine*] (200 µM)", "CD86 surface expression induction": "88.8 ± 49"}
{"smiles": "O=C(Oc1ccccc1)c1cccc(C(=O)Oc2ccccc2)c1", "note": "[Diphenyl isophthalate] (200 µM)", "CD86 surface expression induction": "1.84 ± 5.6"}
{"smiles": "Oc1ccc2cc(SSc3ccc4cc(O)ccc4c3)ccc2c1", "note": "[6-Hydroxy-2-naphthyl disulfide] (100 µM)", "CD86 surface expression induction": "67.2 ± 57"}
{"smiles": "CN(C)c1ccc(SC#N)cc1", "note": "[4-(Dimethylamino)phenylthiocyanate] (10 µM)", "CD86 surface expression induction": "-14.3 ± 7"}
{"smiles": "Cc1c(C)n(Cc2ccccc2)c2ccc(C(=O)OCCN(C)C)cc12", "note": "[Indocate] (200 µM)", "CD86 surface expression induction": "67.3 ± 61"}
{"smiles": "Oc1ccc(/C=C/c2cc(O)cc(O)c2)cc1", "note": "[Resveratrol] (100 µM)", "CD86 surface expression induction": "-3.05 ± 3.9"}
{"smiles": "COc1cc(/C=C2\\CCC/C(=C\\c3ccc(O)c(OC)c3)C2=O)ccc1O", "note": "[Cyclovalone] (10 µM)", "CD86 surface expression induction": "-7.37 ± 5.9"}
{"smiles": "CCCCCCCCCCCCCC[N+](C)(C)C", "note": "[Tetradonium bromide] (10 µM)", "CD86 surface expression induction": "53 ± 19"}
{"smiles": "Nc1ncn([C@@H]2O[C@H](CO)[C@@H](O)[C@H]2O)c(=O)n1", "note": "[5-Azacytidine] (10 µM)", "CD86 surface expression induction": "-17.2 ± 5.3"}
{"smiles": "COC(=O)Nc1nc2cc([S+]([O-])c3ccccc3)ccc2[nH]1", "note": "(stereo not given) [Oxfendazole] (100 µM)", "CD86 surface expression induction": "13.3 ± 2.3"}
{"smiles": "O=[N+]([O-])c1cc(Cl)c(Cl)c(Cl)c1Cl", "note": "[2,3,4,5-Tetrachloronitrobenzene] (10 µM)", "CD86 surface expression induction": "-3.95 ± 2.5"}
{"smiles": "C=C1CC[C@H](O)C/C1=C/C=C1\\CCC[C@]2(C)[C@@H]([C@H](C)/C=C/[C@H](C)C(C)C)CC[C@@H]12", "note": "[Ergocalciferol*] (100 µM)", "CD86 surface expression induction": "74 ± 130"}
{"smiles": "Oc1c(Br)cc(Br)c2cccnc12", "note": "[Broxyquinoline] (100 µM)", "CD86 surface expression induction": "57.8 ± 75"}
{"smiles": "CCCCCCC(C)O", "note": "(stereo not given) [2-Octanol] (200 µM)", "CD86 surface expression induction": "0.56 ± 6.7"}
{"smiles": "O=C(OCc1ccccc1)c1ccc(O)cc1", "note": "[Benzylparaben] (100 µM)", "CD86 surface expression induction": "3 ± 13"}
{"smiles": "COc1ccc2cc(CCC(C)=O)ccc2c1", "note": "[Nabumetone] (100 µM)", "CD86 surface expression induction": "-3.23 ± 4.6"}
{"smiles": "O=C(NS(=O)(=O)/C=C/c1ccccc1)c1ccc(F)cc1Cl", "note": "(200 µM)", "CD86 surface expression induction": "-3.08 ± 4.4"}
{"smiles": "CC(C)(C)c1ccc(S)cc1", "note": "[4-tert-Butylbenzenethiol] (200 µM)", "CD86 surface expression induction": "12.9 ± 21"}
{"smiles": "CC(C)(C)OC(=O)c1ccc(O)cc1", "note": "[tert-Butyl 4-hydroxybenzoate] (100 µM)", "CD86 surface expression induction": "-2.42 ± 14"}
{"smiles": "CCOC(=O)CCC(=O)OCC", "note": "[Diethyl butanedioate] (200 µM)", "CD86 surface expression induction": "-4.2 ± 3.3"}
{"smiles": "Clc1ccc(C(Cn2ccnc2)OCc2c(Cl)cccc2Cl)c(Cl)c1", "note": "(stereo not given) [Isoconazole] (100 µM)", "CD86 surface expression induction": "76.1 ± 95"}
{"smiles": "C/C=C/C=C/C=O", "note": "[2,4-Hexadienal] (200 µM)", "CD86 surface expression induction": "4.48 ± 7.5"}
